FAS-TE inh = blocks the thioesterase domain of human fatty acid synthase; P49327; recombinant FAS-TE, OMFH fluorogenic substrate, fluorescence endpoint; inhibition, % at 15 µM; 360,000 tested, 0.67% active; AID 602261;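 active = compounds whose normalised, plate-corrected inhibition of enzyme fluorescence in the single-dose primary screen is 50% or more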
rCAG binder = r(CAG) repeat RNA binding; TO-PRO-1 dye displacement fluorescence; inhibition, % at 3 µM; 370,000 tested, 1.3% active; AID 651821;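 active = inhibition above the plate cutoff, the mean of all test compounds on that plate plus 3 SD, cut at about 35% in these data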;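 also: higher means more dye released from RNA so lower well fluorescence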
NadD block = NadD (S. aureus) enzyme inhibition | 360,000 tested, 0.78% active | purified NadD enzyme, colorimetric absorbance read-out | inhibition, % at 20 µM; in the data active = inhibition above about 26%
NR3A LBD binder = modulates the human NR3A ligand-binding domain; NR3A LBD differential scanning fluorimetry, Tm shift; 0% = protein alone, 100% = glycine-bound protein; Tm shift relative to glycine control, % at 25 µM; 340,000 tested, 2.5% active; AID 1259313;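 active = melting temperature shift of at least 10% of the positive control shift, at one fixed dose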
NadD conf = confirmation of Staphylococcus aureus NadD inhibitors; purified S. aureus NadD, colorimetric enzyme assay; shares compounds with NadD block; 2,000 tested, 13% active; AID 624309; inhibition, % at 20 µM; in the data active = inhibition mostly above about 42%, no sharp cut-off; inactive = mostly below about 42%
Each line names hits and unclear results; the compound was inactive in the other large screens (follow-up assays come after a bar, where shown). Compounds with a hit are over-represented: about 4.3% of the library has one in this group of screens.

CCOC(=O)[C@@]12CCCC3=C1N(CCC3)C(=O)[C@H]2CC(=O)NCCc1ccccc1OC	none (no result: FAS-TE inh, NadD block, NR3A LBD binder)
S=C(Nc1cccc(Br)c1)OC1CCC12CCC(c1ccccc1)CC2 (configuration not stated)	none (no result: FAS-TE inh, NadD block, NR3A LBD binder)
CCCCCCCCCCCCCCCC[n+]1ccc(C(N)=O)cc1	NadD block 29.3, NR3A LBD binder 15.5 | NadD conf inactive
CC(C)C[C@H]1CN([C@@H](Cc2ccc(O)cc2)CN2CCC[C@H]2CN2C(=O)C(=O)NC[C@@H]2Cc2ccccc2)C(=O)C(=O)N1CC1CCCCCC1	NadD block 30 (no result: NR3A LBD binder) | NadD conf inactive
CCOc1ccc(-c2nc(CCl)cs2)cc1	none
COCCn1c(=O)[nH]c(=O)c2c1nc(-c1ccc(-c3ccc(Cl)cc3[N+](=O)[O-])o1)n2Cc1ccccc1	NadD block 44.8 | NadD conf inactive
Cc1cc(C)cc(NC(=O)C(=O)NCCc2c[nH]c3ccccc23)c1	none
COc1cc(/C=C2/CCc3ccccc3C2=O)cc(OC)c1OC	none
COc1ccc(-c2ccc(-c3nc4c(c(=O)[nH]c(=O)n4Cc4ccccc4)n3C)o2)c([N+](=O)[O-])c1	NadD block 52.4 | NadD conf inactive
O=C(CSc1ncnc2scc(-c3ccccc3)c12)N1CCN(Cc2ccc3c(c2)OCO3)CC1	NadD block 38.3 | NadD conf inactive
CN(C)c1ccc(-c2cccc(C3CC=CC4C3C(=O)N(Cc3ccccc3)C4c3ccc4ccccc4c3)c2)cc1 (configuration not stated)	NadD block 32 | NadD conf inactive
Cc1cc(C(=O)N/N=C/c2cc(Br)ccc2OC(=O)c2ccccc2Cl)n[nH]1	NadD block 35 | NadD conf inactive
CC(=O)Nc1ccc(S(=O)(=O)NCCOc2ccc(Cl)cc2C)cc1	none
COc1ccc(CNS(=O)(=O)/C=C/c2ccc(F)cc2CNC(=O)OC(C)(C)C)cc1	none (no result: FAS-TE inh, NadD block, NR3A LBD binder)
COc1ccc(/C=C2/Sc3ccc(C(=O)NCCN4CCCCCC4)cc3NC2=O)cc1	NadD block 56 | NadD conf inactive
COc1ccc2c(c1)[C@H]1[C@H](CO2)[C@H](c2ccccc2)[C@@]2(C)C(=O)N[C@H](C)C(=O)N12	none
Nc1ccc2c(c1)C/C(=C/c1ccco1)C2=O	NadD block 31 | NadD conf inactive
Cc1cc(-c2csc(N)n2)c(C)n1Cc1ccco1	NadD block 30.6 | NadD conf inactive
CC1=Nc2ccccc2/C1=C/c1sc(=O)n(CC(=O)N2CCCC2)c1O	none
N#Cc1c(-c2ccco2)cc(-c2ccc(F)cc2)nc1N	NadD block 52 | NadD conf inactive
COc1ccc(C2C3C=CCC(c4cccc(-c5ccc(C)cc5)c4)C3C(=O)N2Cc2ccccc2)cc1Cl (configuration not stated)	NadD block 36 | NadD conf inactive
COc1ccc(-c2c3c([nH]c(=S)c2C#N)CCC3)cc1	NadD block 36 | NadD conf inactive
CNc1ccc(Br)cc(C(=O)/C=C/c2ccc(Cl)cc2Cl)c1=O	NadD block 61.7 | NadD conf inactive
C=CCOc1ccc(CN(C)CC(=O)Nc2ccccc2[N+](=O)[O-])cc1	none
CCN(CC)C(=O)CC[C@H]1CC[C@]2(CCCN(Cc3ccc(N(C)C)cc3)C2)O1	none (no result: FAS-TE inh, NadD block, NR3A LBD binder)
C/C(CCC12CC3CC(CC(C3)C1)C2)=N\NC(N)=S	NadD block 34 | NadD conf inactive
O=C(Nc1ccc(N2CCCC2)cc1)c1cccc(-c2cc3ccccc3oc2=O)c1	NadD block 57 | NadD conf inactive
O=C(NCc1ccccc1)c1cccc2c1C(=O)c1ccc(/C=C/c3ccccc3)cc1S2(=O)=O	NadD block 33.7 | NadD conf inactive
O=C(Nc1ccc2oc(-c3ccncc3)nc2c1)c1ccccc1	none
COC(=O)c1c(NC(=O)COC(=O)c2ccc(NC(=O)CC#N)cc2)sc2c1CCCCC2	NadD block 82, NR3A LBD binder 19 | NadD conf inactive
COc1ccc(C2CC(c3ccccc3)=NN2C(=O)COC(=O)c2cc(S(=O)(=O)N3CCOCC3)ccc2F)cc1 (configuration not stated)	none
